Source: article PMC5700166
Substitutions are numbered along the chain they refer to.

Key:
Assay in all cases: protein-binding microarray (PBM); PBM: ~300 nM protein, 6 mM HEPES pH 7.8, 80 mM KCl, 0.5 mM EDTA, 0.5 mM EGTA, 6% glycerol, 35 ng/ul poly-dIdC, 1% milk, 1 h, room temperature; Ap Aiptasia and Nv Nematostella (sea anemones) / Co Capsaspora / Aq Amphimedon (sponge) / Dm Drosophila / Hu human; RHD is the Rel homology domain; high values mean tight binding
Settings in all cases: dsDNA, one strand shown
GST-Ap-NF-kB RHD = biological target: T1, GST-Ap-NF-kB RHD (Exaiptasia pallida (Aiptasia), UniProt A0A913YAJ5 2-422)
T1 sequence: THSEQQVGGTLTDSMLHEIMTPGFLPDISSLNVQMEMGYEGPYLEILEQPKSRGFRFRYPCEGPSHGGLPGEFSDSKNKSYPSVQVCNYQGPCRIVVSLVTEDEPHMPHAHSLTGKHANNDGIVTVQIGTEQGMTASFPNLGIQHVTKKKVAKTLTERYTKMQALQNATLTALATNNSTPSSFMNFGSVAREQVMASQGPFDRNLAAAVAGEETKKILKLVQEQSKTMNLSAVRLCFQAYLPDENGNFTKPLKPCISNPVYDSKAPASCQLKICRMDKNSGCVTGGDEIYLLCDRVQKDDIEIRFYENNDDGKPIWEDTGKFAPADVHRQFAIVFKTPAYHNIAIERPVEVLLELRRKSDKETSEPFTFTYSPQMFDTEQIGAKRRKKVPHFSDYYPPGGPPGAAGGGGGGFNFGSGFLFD

[1] = biological target: T2, GST-Nv-NF-kB (Cys allele) (Nematostella vectensis, UniProt E5G601 2-411)
T2 sequence: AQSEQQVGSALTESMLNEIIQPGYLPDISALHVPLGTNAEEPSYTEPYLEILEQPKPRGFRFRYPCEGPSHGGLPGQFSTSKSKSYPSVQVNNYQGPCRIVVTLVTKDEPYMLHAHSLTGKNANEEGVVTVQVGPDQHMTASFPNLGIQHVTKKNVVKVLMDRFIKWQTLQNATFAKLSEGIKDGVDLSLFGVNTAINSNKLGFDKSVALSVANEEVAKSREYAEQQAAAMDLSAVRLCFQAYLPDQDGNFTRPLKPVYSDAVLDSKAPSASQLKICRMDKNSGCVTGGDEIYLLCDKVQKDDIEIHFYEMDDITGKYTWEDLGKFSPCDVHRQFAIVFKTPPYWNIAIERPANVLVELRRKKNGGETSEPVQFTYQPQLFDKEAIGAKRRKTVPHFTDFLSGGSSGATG

[2] = biological target: T3, GST-Nv-NF-kB (Ser allele) (Nematostella vectensis, UniProt A7UNT2 2-411)
T3 sequence: T2 sequence with Q21R, C66S, S207N, E215Q, V217A, E225K, A268E, D399E

GST-Co-NF-kB = biological target: T4, GST-Co-NF-kB (Capsaspora owczarzaki, UniProt F1ARL5 200-546)
T4 sequence: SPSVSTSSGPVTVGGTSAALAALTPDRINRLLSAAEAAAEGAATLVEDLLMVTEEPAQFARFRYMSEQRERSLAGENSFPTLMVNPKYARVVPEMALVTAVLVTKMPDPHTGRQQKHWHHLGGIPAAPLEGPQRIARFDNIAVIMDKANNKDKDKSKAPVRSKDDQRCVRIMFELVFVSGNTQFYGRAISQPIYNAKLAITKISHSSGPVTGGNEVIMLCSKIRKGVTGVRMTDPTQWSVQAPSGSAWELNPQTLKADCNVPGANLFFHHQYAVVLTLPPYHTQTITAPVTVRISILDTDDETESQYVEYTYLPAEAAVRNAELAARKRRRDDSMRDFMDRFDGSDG

GST-Dm-Relish = biological target: T5, GST-Dm-Relish (Drosophila melanogaster, UniProt Q94527 99-473)
T5 sequence: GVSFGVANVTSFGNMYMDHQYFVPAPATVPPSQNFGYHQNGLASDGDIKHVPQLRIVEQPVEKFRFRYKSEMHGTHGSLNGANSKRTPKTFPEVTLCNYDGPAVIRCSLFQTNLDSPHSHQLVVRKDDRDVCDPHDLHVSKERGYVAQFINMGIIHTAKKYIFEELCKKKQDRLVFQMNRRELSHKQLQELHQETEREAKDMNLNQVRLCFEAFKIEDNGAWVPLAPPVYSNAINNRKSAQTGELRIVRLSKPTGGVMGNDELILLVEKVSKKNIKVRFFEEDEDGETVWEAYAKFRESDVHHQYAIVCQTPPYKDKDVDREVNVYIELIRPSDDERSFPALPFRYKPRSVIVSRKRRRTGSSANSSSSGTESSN

GST-Aq-NF-kB = biological target: T6, GST-Aq-NF-kB (Amphimedon queenslandica, UniProt A9Y5G7 2-389)
T6 sequence: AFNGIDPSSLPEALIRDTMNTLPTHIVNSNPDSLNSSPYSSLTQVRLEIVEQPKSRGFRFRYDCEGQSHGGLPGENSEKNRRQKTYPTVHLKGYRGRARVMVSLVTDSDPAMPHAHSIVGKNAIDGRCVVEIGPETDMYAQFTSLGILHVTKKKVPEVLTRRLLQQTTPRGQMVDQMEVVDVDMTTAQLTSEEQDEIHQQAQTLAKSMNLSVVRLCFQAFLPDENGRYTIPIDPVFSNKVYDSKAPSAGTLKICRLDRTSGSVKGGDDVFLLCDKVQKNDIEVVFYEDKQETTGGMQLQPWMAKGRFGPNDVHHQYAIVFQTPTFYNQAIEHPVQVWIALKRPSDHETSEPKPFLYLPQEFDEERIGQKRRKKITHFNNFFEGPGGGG

GST-Hu-p50 = GST-Hu-p50 (Homo sapiens, UniProt P19838 7-356)
Sequence of GST-Hu-p50 (P19838 7-356): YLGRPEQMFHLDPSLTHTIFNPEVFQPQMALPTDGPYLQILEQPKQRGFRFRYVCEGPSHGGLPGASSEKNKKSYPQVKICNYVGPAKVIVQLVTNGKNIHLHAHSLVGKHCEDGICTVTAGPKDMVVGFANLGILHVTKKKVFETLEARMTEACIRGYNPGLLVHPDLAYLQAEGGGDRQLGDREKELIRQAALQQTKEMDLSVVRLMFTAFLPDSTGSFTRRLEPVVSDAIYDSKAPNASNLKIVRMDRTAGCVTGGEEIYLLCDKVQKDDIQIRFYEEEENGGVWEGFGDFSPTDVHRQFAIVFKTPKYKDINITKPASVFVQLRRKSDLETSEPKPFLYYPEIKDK

Row | Sequence | binding signal (GST-Ap-NF-kB RHD) | binding signal [1] | binding signal [2] | binding signal (GST-Co-NF-kB) | binding signal (GST-Dm-Relish) | binding signal (GST-Aq-NF-kB) | binding signal (GST-Hu-p50)
1 | CCGATTAACATCAGGGGCGTTTATGATGTTAATCGGGTCTTGATTCGCTTGACGCTGCTG | 3.36 z-score | 3.44 z-score | 3.2 z-score | 1.35 z-score | 2.1 z-score | 3.54 z-score | 3.71 z-score
2 | CCGATTAACATCAAAATTCCCAGTGATGTTAATCGGGTCTTGATTCGCTTGACGCTGCTG | 3.76 z-score | 5.07 z-score | 4.98 z-score | 4.87 z-score | 5.12 z-score | 4.23 z-score | 4.24 z-score
3 | CCGATTAACATCAAGAGATTCCCTGATGTTAATCGGGTCTTGATTCGCTTGACGCTGCTG | 3.17 z-score | 3.88 z-score | 3.73 z-score | 2.46 z-score | 2.38 z-score | 4.06 z-score | 2.78 z-score
4 | CCGATTAACATCAGAAAATACCCTGATGTTAATCGGGTCTTGATTCGCTTGACGCTGCTG | 5.86 z-score | 8.27 z-score | 7.72 z-score | 1.93 z-score | 6.76 z-score | 7.37 z-score | 6.32 z-score
5 | CCGATTAACATCAGGGAATCTTATGATGTTAATCGGGTCTTGATTCGCTTGACGCTGCTG | 3.7 z-score | 4.66 z-score | 4.86 z-score | 3.74 z-score | 2.95 z-score | 5.5 z-score | 4.29 z-score
6 | CCGATTAACATCAACTTCCCCCCTGATGTTAATCGGGTCTTGATTCGCTTGACGCTGCTG | 7.03 z-score | 6.37 z-score | 6.34 z-score | 9.16 z-score | 7.29 z-score | 6.32 z-score | 5.76 z-score
7 | CCGATTAACATCAGGACTCCCCATGATGTTAATCGGGTCTTGATTCGCTTGACGCTGCTG | 5.91 z-score | 3.31 z-score | 3.6 z-score | 3.44 z-score | 6.5 z-score | 4.12 z-score | 2.97 z-score
8 | CCGATTAACATCAGGGGAAACCATGATGTTAATCGGGTCTTGATTCGCTTGACGCTGCTG | 6.6 z-score | 7.42 z-score | 10.1 z-score | 8.24 z-score | 6.18 z-score | 5.84 z-score | 5.64 z-score
9 | CCGATTAACATCAAGAAATCCCCTGATGTTAATCGGGTCTTGATTCGCTTGACGCTGCTG | 9.62 z-score | 11.5 z-score | 12.5 z-score | 4.27 z-score | 9.61 z-score | 7.7 z-score | 7.69 z-score
10 | CCGATTAACATCAGGAGTGTCCCTGATGTTAATCGGGTCTTGATTCGCTTGACGCTGCTG | 2.12 z-score | 2.48 z-score | 1.44 z-score | 1.05 z-score | 1.23 z-score | 4.83 z-score | 1.29 z-score
11 | CCGATTAACATCAGTACTCCCCATGATGTTAATCGGGTCTTGATTCGCTTGACGCTGCTG | 3.64 z-score | 2.81 z-score | 2.45 z-score | 2.88 z-score | 4.81 z-score | 2.35 z-score | 2.2 z-score
